Test results published in PubChem BioAssay (EPA / NIEHS).
Results filed as inconclusive are left out. Calls of active or inactive are those of the source. How the source made its calls: active means hit-call score of the fitted dose curve at least 0.9, where 1 is the maximum; inconclusive means response in the unintended direction; inactive means score below 0.9.

What was measured:
[1] = biological target: Mitogen-activated protein kinase 3 (Homo sapiens) (UniProt P27361); experiment: NVS_ENZ_hMAPK3: NovaScreen (NVS) Enzymatic Assay for human Mitogen-Activated Protein Kinase 3 (MAPK 3) (AID 2283177)
Outline: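 Chemicals were first tested in duplicate at 25 uM, with hits re-run as concentration series (max 50 uM). Recombinant enzyme activity, measured 1 h post-dose in a cell-free format, was read by fluorescence/mobility shift relative to DMSO.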

[2] = biological target: human MAP Kinase-Activated Protein Kinase 2 (MAPKAPK2), MAPKAPK2 (gene 9261) (UniProt P49137); experiment: NVS_ENZ_hMAPKAPK2: NovaScreen (NVS) Enzymatic Assay for human MAP Kinase-Activated Protein Kinase 2 (MAPKAPK2) (AID 2283178)
Outline: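 Chemicals screened in duplicate at 25 uM, then to 50 uM top concentration in concentration-response, against recombinant human MAPKAPK2; substrate conversion read 1 hr post-dosing by fluorescence after electrophoretic mobility-shift separation, loss-of-signal relative to DMSO.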

[3] = biological target: human MET Proto-Oncogene, Receptor Tyrosine Kinase (MET), MET (gene 4233) (UniProt P08581); experiment: NVS_ENZ_hMet: NovaScreen (NVS) Enzymatic Assay for human MET Proto-Oncogene, Receptor Tyrosine Kinase (MET) (AID 2283180)
Outline: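 Hits from a 25 uM duplicate screen were retested in concentration series up to 50 uM. Enzyme activity was measured by fluorescence after electrophoretic separation of product from substrate, 1 h after compound addition, relative to DMSO.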

[4] = biological target: human NIMA (Never In Mitosis Gene A)-Related Kinase 2 (NEK2), NEK2 (gene 4751) (UniProt P51955); experiment: NVS_ENZ_hNEK2: NovaScreen (NVS) Enzymatic Assay for human NIMA (Never In Mitosis Gene A)-Related Kinase 2 (NEK2) (AID 2283188)
Outline: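 Compounds were first screened in duplicate at 25 uM, with actives followed up in concentration series. Recombinant NEK2 activity, cell-free, was read 1 h after dosing by fluorescence intensity after mobility-shift separation. Signal loss was scored against DMSO.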

[5] = biological target: human p21 Activated Kinase 4 (PAK4), PAK4 (gene 10298) (UniProt O96013); experiment: NVS_ENZ_hPAK4: NovaScreen (NVS) Enzymatic Assay for human p21 Activated Kinase 4 (PAK4) (AID 2283189)
Outline: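 Extracted PAK4 enzyme activity read by fluorescence with mobility-shift separation 1 h after chemical addition. Duplicate single-concentration screen at 25 uM, DMSO as negative control.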

[6] = biological target: cAMP-dependent protein kinase catalytic subunit alpha (Homo sapiens) (UniProt P17612); experiment: NVS_ENZ_hPKA: NovaScreen (NVS) Enzymatic Assay for human Protein Kinase A (PKA) (AID 2283192)
Outline: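 Cell-free kinase activity read by fluorescence after mobility-shift separation of substrate and product, 1 h post-dosing. Single-concentration duplicate screen (25 uM) preceded singleton concentration series (top 50 uM); loss of signal versus DMSO.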

[7] = biological target: human Phosphodiesterase 5 (PDE5), PDE5A (gene 8654) (UniProt O76074); experiment: NVS_ENZ_hPDE5: NovaScreen (NVS) Enzymatic Assay for human Phosphodiesterase 5 (PDE5) (AID 2283194)
Outline: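 Screening began in duplicate at 25 uM, with actives taken into concentration-response. Enzyme activity of recombinant PDE5 toward its substrate was measured at 1 h by fluorescence mobility-shift detection, relative to DMSO controls.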

[8] = biological target: human Protein Tyrosine Phosphatase Non-receptor Type 1 (PTPN1), PTPN1 (gene 5770) (UniProt P18031); experiment: NVS_ENZ_hPTPN1: NovaScreen (NVS) Enzymatic Assay for human Protein Tyrosine Phosphatase Non-receptor Type 1 (PTPN1) (AID 2283201)
Outline: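 Chemicals were first tested in duplicate at 25 uM, and those passing threshold went on to singleton concentration series topping at 50 uM. Recombinant enzyme, specific substrate, product separated by mobility shift, fluorescence read at 1.33 h; activity loss relative to DMSO.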

[9] = biological target: human Phosphodiesterase 10 (PDE10), PDE10A (gene 10846) (UniProt Q9Y233); experiment: NVS_ENZ_hPDE10: NovaScreen (NVS) Enzymatic Assay for human Phosphodiesterase 10 (PDE10) (AID 2283195)
Outline: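 Biochemical single-readout PDE10A assay, cell-free, extracted protein. Compounds first screened at 25 uM in duplicate, hits then titrated to 50 uM max. Activity measured after 1 h; loss-of-signal fitted against DMSO negative control.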

[10] = biological target: human Matrix Metalloproteinase-2 (MMP2), MMP2 (gene 4313) (UniProt P08253); experiment: NVS_ENZ_hMMP2: NovaScreen (NVS) Enzymatic Assay for human Matrix Metalloproteinase-2 (MMP2) (AID 2283184)
Outline: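 Compounds first screened in duplicate at a single 25 uM, with actives followed up in concentration series. Recombinant human MMP2 cleaves a fluorogenic substrate; fluorescence taken at 1 h, inhibition fitted relative to DMSO.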

[11] = biological target: human Mitogen- and Stress-activated Protein Kinase-1 (Msk1), RPS6KA5 (gene 9252) (UniProt O75582); experiment: NVS_ENZ_hMsk1: NovaScreen (NVS) Enzymatic Assay for human Mitogen- and Stress-activated Protein Kinase-1 (Msk1) (AID 2283187)
Outline: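 Chemicals first run in duplicate at 25 uM, with actives followed up in singleton concentration series to 50 uM maximum. Enzyme activity came from substrate/product mobility-shift separation with fluorescence detection after 1 h incubation of the recombinant protein.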

[12] = biological target: human Matrix Metalloproteinase-7 (MMP7), MMP7 (gene 4316) (UniProt P09237); experiment: NVS_ENZ_hMMP7: NovaScreen (NVS) Enzymatic Assay for human Matrix Metalloproteinase-7 (MMP7) (AID 2283183)
Outline: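 Compounds first tested at 25 uM in duplicate, then at up to 50 uM in concentration series if active. Protease activity measured by fluorescence intensity 1 h after dosing, with fitting relative to DMSO.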

[13] = biological target: human Mitogen-Activated Protein Kinase 1 (MAPK 1), MAPK1 (gene 5594) (UniProt P28482); experiment: NVS_ENZ_hMAPK1: NovaScreen (NVS) Enzymatic Assay for human Mitogen-Activated Protein Kinase 1 (MAPK 1) (AID 2283175)
Outline: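 Cell-free recombinant human MAPK1 enzymatic assay, fluorescence/electrophoretic mobility shift read at 1 h; loss of signal vs DMSO. Primary screen in duplicate at 25 uM; actives (e.g. ≥30% inhibition) run as concentration-response up to 50 uM.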

[14] = biological target: human Matrix Metalloproteinase-1 (MMP1), MMP1 (gene 4312) (UniProt P03956); experiment: NVS_ENZ_hMMP1: NovaScreen (NVS) Enzymatic Assay for human Matrix Metalloproteinase-1 (MMP1) (AID 2283181)
Outline: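 Cell-free fluorescent substrate assay of human MMP1, read after 1 h. A single 25 uM duplicate screen was followed by concentration series to a maximum of 50 uM for actives meeting threshold; inhibition analysed against DMSO baseline.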

[15] = biological target: human Matrix Metalloproteinase-9 (MMP9), MMP9 (gene 4318) (UniProt P14780); experiment: NVS_ENZ_hMMP9: NovaScreen (NVS) Enzymatic Assay for human Matrix Metalloproteinase-9 (MMP9) (AID 2283190);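 further: cell-free recombinant MMP9 protease activity read by fluorescent substrate signal; active means inhibition seen as loss of fluorescence signal versus DMSO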
Outline: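 Screening concentration 25 uM, duplicate wells, then dose series for confirmation. Cell-free enzymatic reaction measured by fluorescence intensity 1 h post-dosing; decreased signal versus DMSO taken as activity.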

[16] = biological target: human Matrix Metalloproteinase-3 (MMP3), MMP3 (gene 4314) (UniProt P08254); experiment: NVS_ENZ_hMMP3: NovaScreen (NVS) Enzymatic Assay for human Matrix Metalloproteinase-3 (MMP3) (AID 2283185)
Outline: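 Fluorescent substrate turnover by recombinant MMP3 read after 1 h, signal loss scored against DMSO. Compounds first run in duplicate at 25 uM single dose, then actives confirmed by concentration series.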

[17] = biological target: Serine/threonine-protein phosphatase PP1-alpha catalytic subunit (Homo sapiens) (UniProt P62136); experiment: NVS_ENZ_hPPP1CA: NovaScreen (NVS) Enzymatic Assay for human Protein Phosphatase 1 Aatalytic subunit Alpha (PPP1CA) (AID 2283200)
Outline: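 Chemicals were first screened in duplicate at 25 uM, and those passing threshold (e.g. 30% inhibition) were run as concentration series to 50 uM. Cell-free recombinant protein, 1.33 h read, fluorescent substrate/product mobility-shift detection, normalised to DMSO.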

human NIMA (Never In Mitosis Gene A)-Related Kinase 2 (NEK2), NEK2 (gene 4751), sequence (P51955 whole entry, looked up): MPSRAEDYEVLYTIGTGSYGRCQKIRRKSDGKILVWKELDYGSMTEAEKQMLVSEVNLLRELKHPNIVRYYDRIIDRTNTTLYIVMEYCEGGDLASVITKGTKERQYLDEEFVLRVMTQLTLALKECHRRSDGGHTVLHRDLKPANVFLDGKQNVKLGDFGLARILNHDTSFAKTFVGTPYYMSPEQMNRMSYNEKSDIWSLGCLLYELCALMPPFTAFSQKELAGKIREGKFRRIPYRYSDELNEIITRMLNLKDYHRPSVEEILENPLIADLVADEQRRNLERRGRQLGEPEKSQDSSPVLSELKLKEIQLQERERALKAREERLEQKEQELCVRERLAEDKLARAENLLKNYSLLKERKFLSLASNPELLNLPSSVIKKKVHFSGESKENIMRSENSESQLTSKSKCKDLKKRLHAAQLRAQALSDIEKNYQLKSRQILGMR
human MET Proto-Oncogene, Receptor Tyrosine Kinase (MET), MET (gene 4233), sequence (P08581 whole entry, looked up): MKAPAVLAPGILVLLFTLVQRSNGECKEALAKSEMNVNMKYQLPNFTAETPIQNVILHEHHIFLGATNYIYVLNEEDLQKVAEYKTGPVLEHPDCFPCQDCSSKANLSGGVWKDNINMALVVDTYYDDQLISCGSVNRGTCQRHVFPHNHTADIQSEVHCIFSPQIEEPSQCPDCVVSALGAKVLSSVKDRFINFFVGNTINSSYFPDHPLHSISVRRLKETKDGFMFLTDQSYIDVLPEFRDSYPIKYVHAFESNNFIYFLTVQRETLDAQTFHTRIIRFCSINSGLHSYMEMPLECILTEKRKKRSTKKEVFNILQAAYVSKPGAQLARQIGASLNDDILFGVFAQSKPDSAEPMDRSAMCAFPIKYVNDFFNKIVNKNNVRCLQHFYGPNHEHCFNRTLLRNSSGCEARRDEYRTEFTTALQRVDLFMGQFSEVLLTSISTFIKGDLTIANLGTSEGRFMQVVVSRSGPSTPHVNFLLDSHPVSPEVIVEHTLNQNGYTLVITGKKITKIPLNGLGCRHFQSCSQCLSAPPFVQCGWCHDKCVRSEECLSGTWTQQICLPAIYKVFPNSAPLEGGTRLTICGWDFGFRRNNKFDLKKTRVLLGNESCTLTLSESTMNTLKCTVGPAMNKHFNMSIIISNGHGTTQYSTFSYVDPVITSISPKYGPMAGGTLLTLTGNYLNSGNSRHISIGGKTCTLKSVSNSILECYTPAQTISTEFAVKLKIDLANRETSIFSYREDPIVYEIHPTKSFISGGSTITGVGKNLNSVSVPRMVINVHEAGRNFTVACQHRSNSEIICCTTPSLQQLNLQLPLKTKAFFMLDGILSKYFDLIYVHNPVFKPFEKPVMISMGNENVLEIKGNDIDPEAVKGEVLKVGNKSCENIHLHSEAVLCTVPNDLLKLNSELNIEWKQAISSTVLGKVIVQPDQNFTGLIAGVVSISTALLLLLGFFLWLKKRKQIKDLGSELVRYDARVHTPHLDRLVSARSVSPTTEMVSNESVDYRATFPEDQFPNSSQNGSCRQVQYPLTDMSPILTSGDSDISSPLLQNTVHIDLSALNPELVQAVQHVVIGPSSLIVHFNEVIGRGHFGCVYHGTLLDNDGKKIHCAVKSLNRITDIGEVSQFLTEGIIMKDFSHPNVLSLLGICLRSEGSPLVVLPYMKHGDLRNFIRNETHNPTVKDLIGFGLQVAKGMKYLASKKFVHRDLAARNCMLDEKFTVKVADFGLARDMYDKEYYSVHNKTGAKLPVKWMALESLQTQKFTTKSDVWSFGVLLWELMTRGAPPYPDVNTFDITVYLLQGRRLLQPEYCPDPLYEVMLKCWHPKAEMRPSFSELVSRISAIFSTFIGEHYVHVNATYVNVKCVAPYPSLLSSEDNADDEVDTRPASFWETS
Mitogen-activated protein kinase 3 (Homo sapiens), sequence (P27361 whole entry, looked up): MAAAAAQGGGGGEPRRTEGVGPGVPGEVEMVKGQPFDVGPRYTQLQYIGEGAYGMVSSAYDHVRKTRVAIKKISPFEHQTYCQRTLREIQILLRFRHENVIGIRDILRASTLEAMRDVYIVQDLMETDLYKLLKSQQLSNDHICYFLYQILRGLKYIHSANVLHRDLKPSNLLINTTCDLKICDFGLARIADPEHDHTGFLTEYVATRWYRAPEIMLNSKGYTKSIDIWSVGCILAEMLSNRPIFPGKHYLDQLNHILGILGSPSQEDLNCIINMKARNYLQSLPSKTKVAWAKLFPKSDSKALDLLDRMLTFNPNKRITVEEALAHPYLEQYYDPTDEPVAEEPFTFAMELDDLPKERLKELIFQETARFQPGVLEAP
human p21 Activated Kinase 4 (PAK4), PAK4 (gene 10298), sequence (O96013 whole entry, looked up): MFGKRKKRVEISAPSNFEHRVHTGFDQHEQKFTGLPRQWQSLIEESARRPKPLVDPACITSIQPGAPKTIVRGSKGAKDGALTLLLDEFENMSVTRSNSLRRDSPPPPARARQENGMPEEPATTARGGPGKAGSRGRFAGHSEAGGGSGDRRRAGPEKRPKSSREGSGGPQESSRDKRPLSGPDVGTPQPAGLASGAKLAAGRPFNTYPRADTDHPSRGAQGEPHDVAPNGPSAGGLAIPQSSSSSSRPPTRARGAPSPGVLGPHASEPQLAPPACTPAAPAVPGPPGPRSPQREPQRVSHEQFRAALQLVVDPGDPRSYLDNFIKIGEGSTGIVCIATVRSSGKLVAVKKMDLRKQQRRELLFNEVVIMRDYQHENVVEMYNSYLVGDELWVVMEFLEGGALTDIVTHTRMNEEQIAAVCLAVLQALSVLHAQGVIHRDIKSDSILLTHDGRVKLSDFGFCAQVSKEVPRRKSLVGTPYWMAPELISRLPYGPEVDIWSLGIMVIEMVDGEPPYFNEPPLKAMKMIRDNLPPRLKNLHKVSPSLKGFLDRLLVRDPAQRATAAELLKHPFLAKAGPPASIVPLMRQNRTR
human Phosphodiesterase 10 (PDE10), PDE10A (gene 10846), sequence (Q9Y233 whole entry, looked up): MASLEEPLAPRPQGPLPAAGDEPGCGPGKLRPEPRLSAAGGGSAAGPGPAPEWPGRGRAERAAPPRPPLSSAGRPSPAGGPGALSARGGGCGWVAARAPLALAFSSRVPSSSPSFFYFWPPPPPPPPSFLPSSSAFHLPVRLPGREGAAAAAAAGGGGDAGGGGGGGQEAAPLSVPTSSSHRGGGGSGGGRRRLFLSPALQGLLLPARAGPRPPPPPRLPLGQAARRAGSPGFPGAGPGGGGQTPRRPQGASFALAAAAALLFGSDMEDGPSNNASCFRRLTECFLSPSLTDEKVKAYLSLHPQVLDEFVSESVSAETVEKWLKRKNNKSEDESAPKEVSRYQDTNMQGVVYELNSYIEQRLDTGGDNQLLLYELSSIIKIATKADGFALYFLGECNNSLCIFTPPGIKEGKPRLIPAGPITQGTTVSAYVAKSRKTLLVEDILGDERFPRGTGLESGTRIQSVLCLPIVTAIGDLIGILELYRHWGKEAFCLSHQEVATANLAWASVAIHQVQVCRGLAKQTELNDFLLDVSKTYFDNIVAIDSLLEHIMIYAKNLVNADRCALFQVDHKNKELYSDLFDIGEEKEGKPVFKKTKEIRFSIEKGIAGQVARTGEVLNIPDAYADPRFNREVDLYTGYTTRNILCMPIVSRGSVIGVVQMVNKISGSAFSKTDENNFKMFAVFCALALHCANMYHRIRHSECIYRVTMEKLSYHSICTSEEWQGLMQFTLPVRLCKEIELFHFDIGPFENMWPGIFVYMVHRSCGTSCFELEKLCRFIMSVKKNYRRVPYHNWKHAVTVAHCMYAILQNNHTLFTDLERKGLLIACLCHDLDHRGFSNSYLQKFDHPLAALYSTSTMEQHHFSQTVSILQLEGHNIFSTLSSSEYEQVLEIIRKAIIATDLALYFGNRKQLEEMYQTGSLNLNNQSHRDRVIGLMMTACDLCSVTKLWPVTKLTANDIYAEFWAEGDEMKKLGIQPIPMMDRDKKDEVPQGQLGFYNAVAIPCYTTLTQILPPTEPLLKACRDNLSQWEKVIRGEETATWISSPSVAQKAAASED
human Matrix Metalloproteinase-1 (MMP1), MMP1 (gene 4312), sequence (P03956 whole entry, looked up): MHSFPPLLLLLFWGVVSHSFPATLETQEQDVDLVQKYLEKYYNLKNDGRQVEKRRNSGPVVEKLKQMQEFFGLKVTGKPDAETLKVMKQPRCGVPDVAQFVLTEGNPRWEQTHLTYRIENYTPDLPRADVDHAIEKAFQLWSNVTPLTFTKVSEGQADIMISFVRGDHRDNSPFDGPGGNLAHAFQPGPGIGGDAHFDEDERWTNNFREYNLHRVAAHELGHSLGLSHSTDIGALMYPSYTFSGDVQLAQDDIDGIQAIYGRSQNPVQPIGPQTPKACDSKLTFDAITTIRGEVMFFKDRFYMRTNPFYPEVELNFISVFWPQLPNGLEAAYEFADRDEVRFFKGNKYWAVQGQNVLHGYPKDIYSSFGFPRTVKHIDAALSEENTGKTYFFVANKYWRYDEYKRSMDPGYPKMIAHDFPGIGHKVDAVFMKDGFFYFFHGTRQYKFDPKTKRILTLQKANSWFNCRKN
human Matrix Metalloproteinase-9 (MMP9), MMP9 (gene 4318), sequence (P14780 whole entry, looked up): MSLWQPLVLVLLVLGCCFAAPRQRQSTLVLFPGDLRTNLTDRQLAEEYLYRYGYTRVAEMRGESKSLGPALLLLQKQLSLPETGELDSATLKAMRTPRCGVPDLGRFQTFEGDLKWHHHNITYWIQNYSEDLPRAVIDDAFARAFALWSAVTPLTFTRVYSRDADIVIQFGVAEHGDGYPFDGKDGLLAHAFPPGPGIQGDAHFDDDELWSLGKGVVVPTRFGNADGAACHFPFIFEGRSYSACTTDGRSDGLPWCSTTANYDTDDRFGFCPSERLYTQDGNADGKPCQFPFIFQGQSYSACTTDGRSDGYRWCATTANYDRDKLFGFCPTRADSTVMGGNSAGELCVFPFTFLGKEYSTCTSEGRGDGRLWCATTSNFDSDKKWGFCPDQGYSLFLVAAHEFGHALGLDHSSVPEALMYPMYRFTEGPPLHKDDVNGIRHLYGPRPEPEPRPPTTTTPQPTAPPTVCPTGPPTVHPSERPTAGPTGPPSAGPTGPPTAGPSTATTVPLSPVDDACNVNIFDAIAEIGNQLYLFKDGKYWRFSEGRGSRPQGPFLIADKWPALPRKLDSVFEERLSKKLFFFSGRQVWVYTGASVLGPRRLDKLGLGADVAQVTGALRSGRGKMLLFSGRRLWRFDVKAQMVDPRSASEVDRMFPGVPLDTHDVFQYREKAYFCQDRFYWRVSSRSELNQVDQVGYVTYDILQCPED

## N#Cc1cccnc1
[1]
  outcome: inactive
[2]
  outcome: inactive
[3]
  outcome: inactive
[4]
  outcome: inactive
[5]
  outcome: inactive
[6]
  outcome: inactive
[7]
  AC50: 40.8 µM (active)
[8]
  outcome: inactive

## c1ccc2sc(SNC3CCCCC3)nc2c1
[9]
  outcome: inactive

## O=[N+]([O-])c1ccc(Nc2ccccc2)cc1
[9]
  outcome: inactive

## CCOP(=O)(OCC)SCCSCC
[9]
  outcome: inactive

## CN(C)C(=S)S
[5]
  outcome: inactive
[6]
  outcome: inactive

## Clc1cccc(Cl)c1Cl
[3]
  outcome: inactive
[10]
  AC50: 11.5 µM (active)
[11]
  outcome: inactive
[4]
  outcome: inactive
[5]
  outcome: inactive

## COc1nn(C(=O)NS(=O)(=O)c2ccccc2OC(F)(F)F)c(=O)n1C
[1]
  outcome: inactive
[12]
  outcome: inactive
[5]
  AC50: 17.4 µM (active)

## O=C1c2ccccc2C(=O)C1C(=O)C(c1ccccc1)c1ccc(Cl)cc1 (configuration not stated)
[1]
  outcome: inactive

## Oc1c(Cl)cc(Cl)cc1Cl
[7]
  outcome: inactive

## CCCCCCCCCCCCOS(=O)(=O)O
[13]
  AC50: 37.3 µM (active)
[3]
  AC50: 25.4 µM (active)
[14]
  AC50: 7.91 µM (active)
[5]
  outcome: inactive

## CCOC(=O)CCN(SN(C)C(=O)Oc1cccc2c1OC(C)(C)C2)C(C)C
[15]
  AC50: 3.66 µM (active)

## CC1(C)[C@H](C(=O)O[C@H](C#N)c2cccc(Oc3ccccc3)c2)[C@@H]1/C=C(\Cl)C(F)(F)F
[15]
  AC50: 7.08 µM (active)
[7]
  outcome: inactive
[9]
  outcome: inactive

## CN(CCCC(O)c1cccnc1)N=O (configuration not stated)
[9]
  AC50: 35.5 µM (active)

## CCCCCCCCCCCCc1cccc(S(=O)(=O)O)c1
[2]
  AC50: 34.3 µM (active)
[3]
  AC50: 17.8 µM (active)
[14]
  AC50: 9.41 µM (active)
[16]
  AC50: 12.9 µM (active)
[11]
  AC50: 25.2 µM (active)
[4]
  AC50: 12.2 µM (active)
[6]
  AC50: 29.9 µM (active)
[7]
  AC50: 14.7 µM (active)
[17]
  AC50: 35.3 µM (active)
[8]
  AC50: 14.8 µM (active)
